# RGS12 GoLoco inh-1: RGS12 GoLoco-Gai1 interaction inhibition; Gai1:RGS12 GoLoco peptide FP, rhodamine, 10 min; Potency, µM (series often up to 61.6 µM), inactives show at the highest dose activity, negative = inhibition, actives largely listed as inhibitors; 230,000 compounds, 0.44% hits; P63096; active = well fitted inhibition curve with a large enough effect, not every such curve was filed as active; inactive = no such curve, though single readings can be large or run the other way; also: potency is read from the fitted curve at half-maximal effect; % is scaled to controls: 0 for no effect and ±100 for the full control effect; nearly all actives have a fitted effect of over 30% in size
# TRb SRC2 PPI: disrupts binding of human TR beta to SRC2 | Potency, µM (top dose mostly 106 µM), for the others: at the highest dose activity change, negative = inhibition, most hits filed as inhibitors | AID 1469 | P10828 | 280,000 compounds, 0.065% hits | TRbeta-SRC2 peptide binding, fluorescence polarization; receptor liganded with 1 µM T3;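 also: potency is read from the fitted curve at half-maximal effect; plate controls were bound peptide for no effect and peptide without receptor for full effect; nearly all actives have a fitted effect of over 50% in size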
# Target sequence (P10828 whole entry, looked up): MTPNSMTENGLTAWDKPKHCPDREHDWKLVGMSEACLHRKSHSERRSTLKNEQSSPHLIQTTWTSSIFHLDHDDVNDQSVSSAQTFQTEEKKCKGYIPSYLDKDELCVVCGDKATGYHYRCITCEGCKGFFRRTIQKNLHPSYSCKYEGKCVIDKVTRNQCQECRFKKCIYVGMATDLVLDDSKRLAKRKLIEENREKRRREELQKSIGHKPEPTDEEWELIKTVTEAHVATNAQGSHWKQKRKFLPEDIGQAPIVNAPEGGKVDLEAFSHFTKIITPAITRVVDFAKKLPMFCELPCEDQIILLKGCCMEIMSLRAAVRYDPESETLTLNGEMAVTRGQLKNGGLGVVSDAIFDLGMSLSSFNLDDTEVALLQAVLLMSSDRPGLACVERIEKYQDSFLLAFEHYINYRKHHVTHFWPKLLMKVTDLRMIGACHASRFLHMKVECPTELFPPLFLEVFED
#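 Read-out is fluorescence polarization (555 nm excitation, 632 nm emission) of a Texas Red SRC2 coactivator peptide; loss of signal reflects blocked binding to human TRb ligand-binding domain in the presence of 1 uM T3.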
# ERG-DNA inh: ERG Ets/DNA interaction inhibition; P11308; fluorescence polarization, His-ERG Ets domain / labelled DNA; Potency, µM (series often up to 76.9 µM), for inactives: top-dose FP activity, negative = inhibition, most hits filed as inhibitors; 370,000 compounds, 0.028% hits; active = well fitted inhibition curve with a large enough effect in the polarisation, with a control signal flat; inconclusive = small, poorly fitted or top-dose-only effect, or effect the other way, or a change in a side signal; inactive = no such curve, though single readings can be large or run the other way; the % refers to the polarisation;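 also: polarization taken with two DNA probes labelled with fluorescein and Texas red; potency is read from the fitted curve at half-maximal effect; % of control where 0% means no effect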
#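 His-tagged ERG Ets domain (1 uM in the protein solution; 300mM KCl, 50mM Tris-HCl, 1mM EDTA, 1mM DTT, pH 7.5) received compound, then a probe mix of 5 nM fluorescein-DNA and 100nM Texas-615-DNA. Fluorescence polarization was read for both dyes.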
# TexasRed fluor: Texas Red fluorescence interference in TRb-SRC2 counter-screen; TRb/SRC2 Texas Red total fluorescence interference; Potency, µM (doses to about 106 µM), for inactives: at the highest dose fluorescence change, negative = quenching; 280,000 compounds, 0.29% hits; active = well fitted curve in either direction with a large enough effect; inconclusive = small, poorly fitted or top-dose-only effect; also: potency is read from the fitted curve at half-maximal effect; % is scaled to controls: 0 for no effect and ±100 for the full control effect
#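 Flags fluorescent or light-absorbing compounds by total fluorescence, S + 2P, at 555 nm excitation and 632 nm emission. Mixture: 20 nM Texas Red SRC2 peptide, 0.6 uM human TRb LBD, 1 uM T3, 5% DMSO; compound exposure 5 h at ambient temperature.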
# Apoferritin bind: candidate novel general anesthetic via apoferritin binding; apoferritin/1-aminoanthracene competitive binding, fluorescence; 350,000 compounds, 0.074% hits; P02791; Potency, µM (titrated, usually from 77.5 µM), for inactives: top-dose activity change, negative = displacement, most hits filed as inhibitors; also: potency is read from the fitted curve at half-maximal effect; % is scaled to controls: 0 for no effect and ±100 for the full control effect; nearly all actives have a fitted effect of over 20% in size
#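 Concentration-response curves derived by four-parameter Hill fitting of normalized fluorescence, where compounds displaced 1-AMA from 10 uM horse apoferritin following a brief 10 min room-temperature incubation; propofol titration acted as positive control.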
# RGS12 GoLoco inh-2: disrupts Gai1 binding to human RGS12 GoLoco peptide; 110 compounds, 50% hits; shares compounds with RGS12 GoLoco inh-1; Gai1/rhodamine-RGS12 GoLoco peptide fluorescence polarization; AID 2390; Potency, µM (doses to about 57.1 µM), without a hit: at the top dose activity, negative = inhibition, hits mostly inhibitors
# * hit, by the source's call; ? = inconclusive; nt = no result shown; [ ] = remark or other dose. Hits are enriched below; roughly 0.44% of the tested compounds scored in any of these assays. Unless noted, calls follow the shape of the dose curve; as a rule, active = well fitted curve in the direction sought with a large enough effect; inconclusive = small, poorly fitted or top-dose-only effect, or another doubt; inactive = no such curve, though single readings can be large; an effect the other way counts as inactive or inconclusive.
SMILES,RGS12 GoLoco inh-1,TRb SRC2 PPI,ERG-DNA inh,TexasRed fluor,Apoferritin bind,RGS12 GoLoco inh-2
NC(N)=Nc1ccc2[nH]c3c(c2c1)C[C@@]1(O)[C@H]2Cc4ccc(O)c5c4[C@@]1(CCN2CC1CC1)[C@H]3O5,2.82µM*,-1.8%,8.3%,-2.5%,nt,7.94µM*
CC(=NC#N)N(C)Cc1ccc(Cl)nc1,nt,-9.1%[201 µM],nt,-1.5%[201 µM],nt,nt
C[N+]12CCC(CC1)C(C#N)(N1CCOCC1)C2 (stereo unspecified),2.24µM*,2.8%,2.0%,-1.0%,-15.7%,?
CCC[N+]12CCC(CC1)C(=C(c1ccccc1)c1ccccc1)C2,6.7%,-12.1%,2.4%,-3.5%,-2.2%,nt
C=C1C(O)(c2ccccc2)C2CC[N+]1(C)CC2 (stereo unspecified),10µM*,-5.8%,nt,-0.7%,-3.7%,?
CCCC[N+]12CCC(CC1)C(=C(c1ccccc1)c1ccccc1)C2,7.94µM*,-3.1%,-8.1%,0.7%,-11.0%,15.8µM*
O=C(NC(=O)c1c(F)cccc1F)Nc1cc(Cl)c(OC(F)(F)C(F)F)c(Cl)c1,nt,6.6%[201 µM],nt,-2.1%[201 µM],nt,nt
C=C1N2CCC(CC2)C1(O)c1ccc(C)cc1 (stereo unspecified),-14.9%,2.4%,-0.3%,2.8%,-6.9%,nt
